High-throughput results (PubChem BioAssay)
FMDV inh – foot and mouth disease virus antiviral activity. FMDV antiviral cell-based qHTS. Potency, µM (highest dose often 57.9 µM), hits mostly inhibitors. 410,000 compounds, 1.2% hits. AID 1159524; calls by dose curve; tested in HEK293T cells; also: read-out not given here; nearly all actives have a fitted effect of over 45% in size
HCV inhibitor – blocks hepatitis C virus | Huh7.5.1 HCVcc-Cre infection, luciferase reporter, 44 h | Potency, µM (doses to about 41.8 µM), most hits filed as inhibitors | 340,000 compounds, 3.4% hits | AID 651820; active = well fitted inhibition curve with a large enough effect; inconclusive = small, poorly fitted or top-dose-only effect, or another doubt; inactive = no such curve, though single readings can be large or run the other way
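Cells seeded at 1,000/well and cultured 4 h, then compounds added followed by HCVcc-Cre virus (~0.5 moi). After 44 h further culture, luciferase substrate was added, plates held 15 min at room temperature, and luminescence read for 15 sec.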
MARV entry inh – Marburg virus entry inhibition; Marburg virus pseudotyped entry inhibition, cell reporter; 300,000 compounds, 1.8% hits; Potency, µM (top dose mostly 37.8 µM), usual class: inhibitors; calls by dose curve; tested in HEK293 cells
LASV entry inh – inhibitors of Lassa virus binding or cell entry; Lassa virus pseudotype entry inhibition, cell reporter; Potency, µM (series often up to 37.9 µM), actives largely listed as inhibitors; 300,000 compounds, 1.2% hits; calls by dose curve; tested in HEK293 cells; also: nearly all actives have a fitted effect of over 50% in size
SARS PLP yeast – inhibitors of SARS-CoV papain-like protease in yeast | 330,000 compounds, 0.19% hits | S. cerevisiae expressing SARS-CoV PLpro, growth rescue | AID 485353 | Potency, µM (top dose mostly 32.9 µM), most hits filed as activators; calls by dose curve; also: nearly all actives have a fitted effect of over 55% in size
HCMV antiviral – inhibitors of human cytomegalovirus; 410,000 compounds, 4.5% hits; HFF cells, HCMV-luciferase reporter, 72 h; hits give low values; activity change, negative = inhibition, % at 57.5 µM; in the data active = activity change below about -60%; inconclusive = no clear call, values can overlap the other calls; inactive = above about -39%
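Screen run at 2 compound doses on HFFs infected with reporter HCMV, MOI 1 PFU/cell. Luciferase activity from cell lysates at 72 h post infection gave inhibition relative to buffer-only and Salinomycin wells.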
Hits are given with their value; ! = not confirmed by another sample; [ ] = remark or other dose. Shown are actives, neighbours in structure and some others; about 8% of the full set was active somewhere.

Screening COc1ccc(N2CCN(C(=O)COCc3cc(-c4ccc5c(c4)OCO5)on3)CC2)cc1 returned FMDV inh inactive, HCV inhibitor inactive, MARV entry inh inactive, LASV entry inh inactive, SARS PLP yeast inactive and HCMV antiviral inactive.
`O=C1CCC[C@H]2[C@@H](Cc3ccccc3)[C@H](N(Cc3ccccc3)Cc3ccccc3)CC[C@]23CCCN13` gave HCMV antiviral inactive.
`CCOC(=O)CSc1nc2ccc(NC(=O)c3ccc(F)cc3)cc2s1` gave FMDV inh inactive, MARV entry inh inactive, LASV entry inh inactive and HCMV antiviral inactive.
For CCCC/C(O)=C1\C(=O)CC(C)(C)CC1=Nc1ccccc1OC the results were FMDV inh inactive, HCV inhibitor inconclusive, MARV entry inh inconclusive, LASV entry inh inactive, SARS PLP yeast inactive and HCMV antiviral inactive.
`CN(C)C(=O)CCC(=O)N1CCCC(C(=O)c2ccc(C(F)(F)F)cc2)C1` (stereo unspecified) gave FMDV inh inactive, HCV inhibitor inactive, MARV entry inh inactive, LASV entry inh inconclusive, SARS PLP yeast inconclusive and HCMV antiviral inconclusive.
Screening Cc1ccc(C)c(N2CCN(S(=O)(=O)c3ccc4c(c3)CCCN4C(=O)C3CCC3)CC2)c1 returned FMDV inh inconclusive, LASV entry inh inactive and HCMV antiviral inactive.
For Cc1ccc(NC(=O)CSc2ccccc2)cc1S(=O)(=O)N1CCOCC1 the results were FMDV inh inactive, HCV inhibitor inactive, MARV entry inh inactive, LASV entry inh inactive, SARS PLP yeast inactive and HCMV antiviral inactive.
`CSc1nsc(SC)c1C(=O)Nc1ccc(C(C)(C)C)cc1` gave FMDV inh inactive, HCV inhibitor inactive, MARV entry inh 11µM, LASV entry inh inactive, SARS PLP yeast inactive and HCMV antiviral inactive.
Screening O=C(CSc1nc2c(sc3ccccc32)c(=O)n1CCCN1CCCC1)NCc1ccccc1 returned FMDV inh inactive, HCV inhibitor inconclusive, MARV entry inh inconclusive, LASV entry inh inconclusive, SARS PLP yeast inactive and HCMV antiviral inactive.
For Cc1ccc(NC(=O)N2CCN(c3ccc(Cl)c(Cl)c3)CC2)cc1 the results were FMDV inh inconclusive, MARV entry inh inconclusive, LASV entry inh inactive and HCMV antiviral -62.
`CCn1c(O)c(/C=N/NC(=O)c2ccccc2)c(=O)[nH]c1=S` gave FMDV inh inactive, HCV inhibitor inactive, SARS PLP yeast inactive and HCMV antiviral -63.
`COC1=CC(=O)C=C(OC)C1=O` gave FMDV inh 28µM!, HCV inhibitor inactive and HCMV antiviral inactive.
`Cc1ccc(-n2c(SCC(=O)N3CC(=O)Nc4ccccc43)nc3ccccc3c2=O)cc1C` gave FMDV inh inconclusive, HCV inhibitor inconclusive, MARV entry inh inactive, SARS PLP yeast inactive and HCMV antiviral -80.0.
Screening CCOC(=O)c1c(C)[nH]c(C(=O)OCC(=O)Nc2cc(Cl)ccc2OC)c1C returned FMDV inh inactive, HCV inhibitor inactive, MARV entry inh inconclusive, LASV entry inh inactive, SARS PLP yeast inactive and HCMV antiviral inactive.
`O=C(CCc1ccc(S(=O)(=O)NCCc2ccccc2)cc1)N1CCN(Cc2ccc3c(c2)OCO3)CC1` gave SARS PLP yeast inactive and HCMV antiviral -89.
`Cc1cc(CNC(=O)[C@H]2C[C@@H]2[C@H](NP(=O)(c2ccccc2)c2ccccc2)c2ccccc2)nn1C` gave FMDV inh inactive, HCV inhibitor inactive[8.37 µM], MARV entry inh inactive, LASV entry inh inactive, SARS PLP yeast inactive and HCMV antiviral -90.8.
`CN(C)S(=O)(=O)N1CCc2ccc(NC(=O)c3ccc(C(F)(F)F)cc3)cc2C1` gave FMDV inh inconclusive, HCV inhibitor 7.9µM, SARS PLP yeast inactive and HCMV antiviral inconclusive.
Screening CC(C)(C)NC(=O)CSc1nc2ccc(NC(=O)CSc3nnnn3Cc3ccccc3)cc2s1 returned FMDV inh 14µM, HCV inhibitor 2µM, MARV entry inh 8.9µM, LASV entry inh inconclusive, SARS PLP yeast inactive and HCMV antiviral -77.
`Cc1ccc(S(=O)(=O)N2CCOCC2)cc1NC(=O)COc1cccc(Oc2ccccc2)c1` gave FMDV inh inconclusive, HCV inhibitor inconclusive, MARV entry inh inconclusive, LASV entry inh inconclusive, SARS PLP yeast inactive and HCMV antiviral inconclusive.
`CCn1c(SCC(=O)N2CCc3ccccc32)nnc1-c1c[nH]c2ccccc12` gave FMDV inh 32µM, HCV inhibitor inactive, MARV entry inh inconclusive, LASV entry inh inconclusive, SARS PLP yeast inactive and HCMV antiviral inconclusive.
C/C(=N\Nc1ccc(S(N)(=O)=O)cc1[N+](=O)[O-])c1cccnc1 was read as FMDV inh inactive, HCV inhibitor inactive, MARV entry inh inactive, SARS PLP yeast inactive and HCMV antiviral inactive.
`Cc1ccc(S(=O)(=O)Nc2ccc3c(c2)C(=O)N([C@@H](C)CO)C[C@@H](C)[C@@H](CN(C)C(=O)NC2CCCCC2)OCCCC[C@H](C)O3)cc1` gave FMDV inh inactive and HCMV antiviral inactive.
For CC(C)C(=O)N1CCC1(C)C(=O)NCc1ccc(F)cc1Cl (stereo unspecified) the results were FMDV inh inactive and HCMV antiviral inactive.
CCCCOc1c(Br)cc(CNCCCN2CCOCC2)cc1OC was read as FMDV inh inactive, HCV inhibitor 3.98µM, MARV entry inh inconclusive, LASV entry inh inconclusive, SARS PLP yeast inactive and HCMV antiviral inactive.
For CC(C)Oc1ccc(C(CCN)C2CCCCC2)cc1 (stereo unspecified) the results were FMDV inh inactive, HCV inhibitor inconclusive, MARV entry inh inconclusive, LASV entry inh inconclusive, SARS PLP yeast inactive and HCMV antiviral -99.
For CCCCCOC(=O)C1C(c2ccccc2)C(C(=O)O)C1c1ccccc1 (stereo unspecified) the results were FMDV inh inactive, HCV inhibitor inactive, MARV entry inh inactive, LASV entry inh inactive, SARS PLP yeast inactive and HCMV antiviral -93.
`O=C(O)CCNc1ccc(NCCC(=O)O)c2c1C(=O)c1ccccc1C2=O` gave FMDV inh inconclusive, HCV inhibitor inactive, SARS PLP yeast inactive and HCMV antiviral -72.
For O=[N+]([O-])c1ccc(Cl)c2cccnc12 the results were FMDV inh inactive, HCV inhibitor inactive, MARV entry inh inconclusive, LASV entry inh inactive, SARS PLP yeast inactive and HCMV antiviral inactive.
CCn1c2c(c(=N)c3c1CCC3)CCCC2 was read as FMDV inh inactive, HCV inhibitor inactive, MARV entry inh inconclusive, LASV entry inh inactive, SARS PLP yeast inactive and HCMV antiviral -67.
For CCOC(=O)C/C(N)=N/NC(=O)c1ccc(Cl)cc1Cl the results were FMDV inh inactive, HCV inhibitor inactive, MARV entry inh inactive, LASV entry inh inactive, SARS PLP yeast inactive and HCMV antiviral inconclusive.
For CC(=O)OC1CCC2(C)C(CCC3C4CC=C(C(C)=O)C4(C)OC(=O)CC32)C1 (stereo unspecified) the results were FMDV inh 12.6µM and HCMV antiviral -76.1.
COc1ccccc1NC(=S)N1C2CCC1CC(NC(=O)NC13CC4CC(CC(C4)C1)C3)C2 (stereo unspecified) was read as FMDV inh inactive, HCV inhibitor inactive, MARV entry inh inactive, LASV entry inh inactive, SARS PLP yeast inactive and HCMV antiviral inconclusive.
